Experimental data taken from PMC7862700, “An all-to-all approach to the identification of sequence-specific readers for epigenetic DNA modifications on cytosine”.

Legend:
Experiment in all cases: DAPPL (digital affinity profiling via proximity ligation, sequencing); 10 mM Tris-HCl pH 7.5, 50 mM NaCl, 1 mM DTT, 4% glycerol, room temperature, 30 min; GST-TFs on glutathione beads, 16-mer random dsDNA library, 0.1% formaldehyde crosslink after washing; high values mean tight binding
FEV = target: T1, FEV (Homo sapiens, UniProt Q99581 1-238); conditions: protein: recombinant; tags: N-terminal GST; dsDNA, one strand shown
T1 sequence: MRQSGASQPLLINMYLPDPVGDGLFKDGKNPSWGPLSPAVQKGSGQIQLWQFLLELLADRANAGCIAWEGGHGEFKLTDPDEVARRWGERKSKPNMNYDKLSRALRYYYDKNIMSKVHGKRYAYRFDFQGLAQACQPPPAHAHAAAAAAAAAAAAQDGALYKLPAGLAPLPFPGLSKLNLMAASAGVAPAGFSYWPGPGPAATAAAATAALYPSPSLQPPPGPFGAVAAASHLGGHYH
Method in brief: (§1)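 Human transcription factors carrying a GST fusion were produced in yeast, bound to glutathione beads, tagged with DNA barcodes and pooled together with a tag-only sample. Each pool was held with 200 nmole of a random double-stranded 16-mer DNA library in Tris/NaCl/DTT/glycerol buffer for 30 min at room temperature, then washed, crosslinked in 0.1% formaldehyde, proximity-ligated with BsaI/T4 ligase (1 h, 37 °C), PCR-amplified and sequenced on an Illumina NextSeq500. Binding signal is the read frequency of each hexamer for a given factor divided by its frequency in the tag-only sample.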

ETV5 = ETV5 (Homo sapiens, UniProt P41161 1-510); conditions: protein: recombinant; tags: N-terminal GST; dsDNA, one strand shown
Method in brief: as §1

HSF1 = HSF1 (Homo sapiens, UniProt Q00613 1-529); conditions: protein: recombinant; tags: N-terminal GST; chain copies: 3; dsDNA, one strand shown
Method in brief: as §1

SPIC = target: T2, SPIC (Homo sapiens, UniProt Q8N5J4 1-248); conditions: protein: recombinant; tags: N-terminal GST; dsDNA, one strand shown
T2 sequence: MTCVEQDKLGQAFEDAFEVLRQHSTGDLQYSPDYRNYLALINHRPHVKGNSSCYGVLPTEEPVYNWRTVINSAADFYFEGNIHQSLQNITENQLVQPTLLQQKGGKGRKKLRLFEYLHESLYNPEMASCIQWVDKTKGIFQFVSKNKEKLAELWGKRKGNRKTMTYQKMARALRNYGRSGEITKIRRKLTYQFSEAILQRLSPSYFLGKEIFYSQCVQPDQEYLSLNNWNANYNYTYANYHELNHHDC
Method in brief: as §1

ELF4 = ELF4 (Homo sapiens, UniProt Q99607 1-663); conditions: protein: recombinant; tags: N-terminal GST; dsDNA, one strand shown
Method in brief: as §1

ELK4 = target: T3, ELK4 (Homo sapiens, UniProt P28324-2 1-405); conditions: protein: recombinant; tags: N-terminal GST; dsDNA, one strand shown
T3 sequence: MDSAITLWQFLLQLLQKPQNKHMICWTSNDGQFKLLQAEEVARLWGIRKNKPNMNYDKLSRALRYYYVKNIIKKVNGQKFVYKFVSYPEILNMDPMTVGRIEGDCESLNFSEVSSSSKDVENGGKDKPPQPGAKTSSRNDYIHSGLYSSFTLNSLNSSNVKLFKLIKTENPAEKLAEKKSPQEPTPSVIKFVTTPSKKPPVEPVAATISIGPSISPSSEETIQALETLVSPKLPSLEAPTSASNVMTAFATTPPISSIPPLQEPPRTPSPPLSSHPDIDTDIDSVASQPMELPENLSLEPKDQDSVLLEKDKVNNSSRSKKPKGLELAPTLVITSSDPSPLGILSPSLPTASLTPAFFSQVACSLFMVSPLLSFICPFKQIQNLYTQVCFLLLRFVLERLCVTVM
Method in brief: as §1

ETV2 = target: T4, ETV2 (Homo sapiens, UniProt O00321 1-342); conditions: protein: recombinant; tags: N-terminal GST; dsDNA, one strand shown
T4 sequence: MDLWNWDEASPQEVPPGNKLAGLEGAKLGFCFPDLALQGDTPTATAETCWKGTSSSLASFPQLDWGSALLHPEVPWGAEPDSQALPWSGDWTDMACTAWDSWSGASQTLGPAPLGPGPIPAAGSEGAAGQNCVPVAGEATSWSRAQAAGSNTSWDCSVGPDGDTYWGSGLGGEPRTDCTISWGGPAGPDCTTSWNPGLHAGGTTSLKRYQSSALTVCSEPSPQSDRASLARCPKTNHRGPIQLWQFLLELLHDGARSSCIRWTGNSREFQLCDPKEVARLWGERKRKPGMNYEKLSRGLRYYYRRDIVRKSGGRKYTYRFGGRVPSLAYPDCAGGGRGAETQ
Method in brief: as §1

ELF3 = target: T5, ELF3 (Homo sapiens, UniProt P78545 1-371); conditions: protein: recombinant; tags: N-terminal GST; dsDNA, one strand shown
T5 sequence: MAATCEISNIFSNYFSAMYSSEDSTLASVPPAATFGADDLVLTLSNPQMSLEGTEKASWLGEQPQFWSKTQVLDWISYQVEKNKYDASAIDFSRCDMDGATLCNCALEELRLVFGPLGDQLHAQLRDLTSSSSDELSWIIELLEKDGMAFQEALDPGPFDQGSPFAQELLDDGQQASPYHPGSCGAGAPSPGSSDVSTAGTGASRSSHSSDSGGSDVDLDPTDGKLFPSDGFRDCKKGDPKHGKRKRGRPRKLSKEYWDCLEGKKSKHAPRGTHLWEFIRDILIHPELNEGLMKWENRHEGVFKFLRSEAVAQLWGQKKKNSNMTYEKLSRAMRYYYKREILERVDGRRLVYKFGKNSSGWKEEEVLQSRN
Method in brief: as §1

CRX = CRX (Homo sapiens, UniProt O43186 1-299); conditions: protein: recombinant; tags: N-terminal GST; dsDNA, one strand shown
Method in brief: as §1

ETV1 = ETV1 (Homo sapiens, UniProt P50549 1-477); conditions: protein: recombinant; tags: N-terminal GST; dsDNA, one strand shown
Method in brief: as §1

Chain of ETV5 (P41161 whole entry): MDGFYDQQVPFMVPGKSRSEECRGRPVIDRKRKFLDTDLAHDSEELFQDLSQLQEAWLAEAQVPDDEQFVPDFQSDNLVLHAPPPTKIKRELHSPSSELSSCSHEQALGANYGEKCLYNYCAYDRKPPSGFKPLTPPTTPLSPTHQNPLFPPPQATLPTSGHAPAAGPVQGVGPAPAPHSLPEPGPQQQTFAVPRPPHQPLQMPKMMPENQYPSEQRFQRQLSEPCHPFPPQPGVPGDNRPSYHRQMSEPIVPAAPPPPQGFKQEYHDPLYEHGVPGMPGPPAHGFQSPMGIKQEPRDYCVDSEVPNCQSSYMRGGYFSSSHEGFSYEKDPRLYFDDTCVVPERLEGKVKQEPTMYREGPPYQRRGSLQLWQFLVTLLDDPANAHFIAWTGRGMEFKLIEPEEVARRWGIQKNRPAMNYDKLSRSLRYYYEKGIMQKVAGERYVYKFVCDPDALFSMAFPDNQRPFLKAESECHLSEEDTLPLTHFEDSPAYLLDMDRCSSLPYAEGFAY
Chain of ETV1 (P50549 whole entry): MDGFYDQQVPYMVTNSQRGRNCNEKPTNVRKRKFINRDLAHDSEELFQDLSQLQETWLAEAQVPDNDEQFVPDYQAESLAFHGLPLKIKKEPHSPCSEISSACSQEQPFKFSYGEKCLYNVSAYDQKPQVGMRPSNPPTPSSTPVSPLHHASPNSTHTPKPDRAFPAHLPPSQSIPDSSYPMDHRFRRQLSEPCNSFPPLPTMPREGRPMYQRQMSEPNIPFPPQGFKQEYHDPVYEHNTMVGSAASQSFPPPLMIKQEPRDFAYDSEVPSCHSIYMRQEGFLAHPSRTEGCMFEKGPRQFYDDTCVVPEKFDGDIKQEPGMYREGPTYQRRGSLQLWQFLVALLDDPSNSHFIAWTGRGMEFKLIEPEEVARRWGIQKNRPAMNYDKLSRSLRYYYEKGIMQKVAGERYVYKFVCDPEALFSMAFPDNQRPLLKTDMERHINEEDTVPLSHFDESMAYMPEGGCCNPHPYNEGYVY
Chain of HSF1 (Q00613 whole entry): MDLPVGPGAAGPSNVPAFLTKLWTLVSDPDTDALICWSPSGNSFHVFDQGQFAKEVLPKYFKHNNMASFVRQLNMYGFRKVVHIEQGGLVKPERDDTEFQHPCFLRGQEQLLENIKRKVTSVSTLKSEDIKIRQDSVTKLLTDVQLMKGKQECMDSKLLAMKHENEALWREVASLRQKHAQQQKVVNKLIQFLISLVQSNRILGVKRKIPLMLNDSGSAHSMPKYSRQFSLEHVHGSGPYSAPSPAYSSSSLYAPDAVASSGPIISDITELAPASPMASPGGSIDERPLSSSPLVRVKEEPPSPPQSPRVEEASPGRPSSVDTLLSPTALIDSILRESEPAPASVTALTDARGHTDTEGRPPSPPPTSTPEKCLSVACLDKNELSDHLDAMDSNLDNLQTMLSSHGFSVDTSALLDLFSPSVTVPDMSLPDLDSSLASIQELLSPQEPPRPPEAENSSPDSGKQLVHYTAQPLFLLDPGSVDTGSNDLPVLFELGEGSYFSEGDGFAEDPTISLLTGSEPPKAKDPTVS
Chain of CRX (O43186 whole entry): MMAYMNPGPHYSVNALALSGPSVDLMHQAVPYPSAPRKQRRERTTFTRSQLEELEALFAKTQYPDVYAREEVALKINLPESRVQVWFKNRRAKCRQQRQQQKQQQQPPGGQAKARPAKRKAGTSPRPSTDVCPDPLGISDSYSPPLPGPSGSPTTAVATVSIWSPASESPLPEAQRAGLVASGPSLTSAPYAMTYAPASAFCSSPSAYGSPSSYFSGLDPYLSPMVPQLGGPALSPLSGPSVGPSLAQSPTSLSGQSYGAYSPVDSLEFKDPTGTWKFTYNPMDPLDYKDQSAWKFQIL
Chain of ELF4 (Q99607 whole entry): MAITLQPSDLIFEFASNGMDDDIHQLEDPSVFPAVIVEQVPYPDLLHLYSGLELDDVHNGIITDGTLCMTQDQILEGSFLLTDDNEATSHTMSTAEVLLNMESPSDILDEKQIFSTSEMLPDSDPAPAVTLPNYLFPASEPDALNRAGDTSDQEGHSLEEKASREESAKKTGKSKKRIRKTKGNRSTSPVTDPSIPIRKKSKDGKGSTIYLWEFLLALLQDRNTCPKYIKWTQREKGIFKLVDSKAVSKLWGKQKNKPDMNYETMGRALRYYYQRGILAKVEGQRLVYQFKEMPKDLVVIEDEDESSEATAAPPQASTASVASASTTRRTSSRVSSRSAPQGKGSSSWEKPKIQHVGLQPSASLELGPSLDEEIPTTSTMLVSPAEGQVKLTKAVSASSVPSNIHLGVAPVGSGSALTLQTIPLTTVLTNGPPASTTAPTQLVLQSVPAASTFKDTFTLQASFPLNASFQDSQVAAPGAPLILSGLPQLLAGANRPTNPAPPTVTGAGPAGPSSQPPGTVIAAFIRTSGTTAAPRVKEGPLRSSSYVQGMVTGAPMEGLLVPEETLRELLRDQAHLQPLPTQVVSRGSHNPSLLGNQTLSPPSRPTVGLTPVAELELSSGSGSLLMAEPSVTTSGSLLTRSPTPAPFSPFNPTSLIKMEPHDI

For ACTTTA, the binding signal (FEV) was 1.15 fold enrichment (6-mer frequency, TF over GST control), the binding signal (ETV5) was 1.21 fold enrichment (6-mer frequency, TF over GST control) and the binding signal (HSF1) was 1.33 fold enrichment (6-mer frequency, TF over GST control). For the same sequence, the binding signal (SPIC) was 1.21 fold enrichment (6-mer frequency, TF over GST control), the binding signal (ELF4) was 1.23 fold enrichment (6-mer frequency, TF over GST control) and the binding signal (ELK4) was 1.15 fold enrichment (6-mer frequency, TF over GST control). For the same sequence, the binding signal (ETV2) was 1.26 fold enrichment (6-mer frequency, TF over GST control), the binding signal (ELF3) was 1.23 fold enrichment (6-mer frequency, TF over GST control) and the binding signal (CRX) was 1.54 fold enrichment (6-mer frequency, TF over GST control). The binding signal (ETV1) was 1.21 fold enrichment (6-mer frequency, TF over GST control).

CTGTCT was tested, and the binding signal (FEV) was 1.42 fold enrichment (6-mer frequency, TF over GST control), the binding signal (ETV5) was 1.4 fold enrichment (6-mer frequency, TF over GST control) and the binding signal (HSF1) was 1.22 fold enrichment (6-mer frequency, TF over GST control). For the same sequence, the binding signal (SPIC) was 1.56 fold enrichment (6-mer frequency, TF over GST control), the binding signal (ELF4) was 1.38 fold enrichment (6-mer frequency, TF over GST control) and the binding signal (ELK4) was 1.46 fold enrichment (6-mer frequency, TF over GST control). The binding signal (ETV2) was 1.26 fold enrichment (6-mer frequency, TF over GST control), the binding signal (ELF3) was 1.47 fold enrichment (6-mer frequency, TF over GST control) and the binding signal (CRX) was 1.09 fold enrichment (6-mer frequency, TF over GST control). For the same sequence, the binding signal (ETV1) was 1.4 fold enrichment (6-mer frequency, TF over GST control).

In the case of CCTTTC, the binding signal (FEV) is reported as 1.71 fold enrichment (6-mer frequency, TF over GST control), the binding signal (ETV5) is reported as 1.51 fold enrichment (6-mer frequency, TF over GST control) and the binding signal (HSF1) is reported as 1.43 fold enrichment (6-mer frequency, TF over GST control). For the same sequence, the binding signal (SPIC) was 1.65 fold enrichment (6-mer frequency, TF over GST control), the binding signal (ELF4) was 1.68 fold enrichment (6-mer frequency, TF over GST control) and the binding signal (ELK4) was 1.64 fold enrichment (6-mer frequency, TF over GST control). For the same sequence, the binding signal (ETV2) was 1.56 fold enrichment (6-mer frequency, TF over GST control), the binding signal (ELF3) was 1.42 fold enrichment (6-mer frequency, TF over GST control) and the binding signal (CRX) was 1.27 fold enrichment (6-mer frequency, TF over GST control). For the same sequence, the binding signal (ETV1) was 1.5 fold enrichment (6-mer frequency, TF over GST control).

TCACTG was tested, and the binding signal (FEV) was 1.22 fold enrichment (6-mer frequency, TF over GST control), the binding signal (ETV5) was 1.15 fold enrichment (6-mer frequency, TF over GST control) and the binding signal (HSF1) was 1.15 fold enrichment (6-mer frequency, TF over GST control). The binding signal (SPIC) was 1.24 fold enrichment (6-mer frequency, TF over GST control), the binding signal (ELF4) was 1.17 fold enrichment (6-mer frequency, TF over GST control) and the binding signal (ELK4) was 1.14 fold enrichment (6-mer frequency, TF over GST control). For the same sequence, the binding signal (ETV2) was 1.15 fold enrichment (6-mer frequency, TF over GST control), the binding signal (ELF3) was 1.48 fold enrichment (6-mer frequency, TF over GST control) and the binding signal (CRX) was 1.09 fold enrichment (6-mer frequency, TF over GST control). The binding signal (ETV1) was 1.21 fold enrichment (6-mer frequency, TF over GST control).

TAGCCT was tested, and the binding signal (FEV) was 1.26 fold enrichment (6-mer frequency, TF over GST control), the binding signal (ETV5) was 1.22 fold enrichment (6-mer frequency, TF over GST control) and the binding signal (HSF1) was 1.43 fold enrichment (6-mer frequency, TF over GST control). For the same sequence, the binding signal (SPIC) was 1.17 fold enrichment (6-mer frequency, TF over GST control), the binding signal (ELF4) was 1.24 fold enrichment (6-mer frequency, TF over GST control) and the binding signal (ELK4) was 1.18 fold enrichment (6-mer frequency, TF over GST control). For the same sequence, the binding signal (ETV2) was 1.22 fold enrichment (6-mer frequency, TF over GST control), the binding signal (ELF3) was 1.27 fold enrichment (6-mer frequency, TF over GST control) and the binding signal (CRX) was 1.53 fold enrichment (6-mer frequency, TF over GST control). For the same sequence, the binding signal (ETV1) was 1.26 fold enrichment (6-mer frequency, TF over GST control).

In the case of CTTTGC, the binding signal (FEV) is reported as 1.19 fold enrichment (6-mer frequency, TF over GST control), the binding signal (ETV5) is reported as 1.32 fold enrichment (6-mer frequency, TF over GST control) and the binding signal (HSF1) is reported as 1.25 fold enrichment (6-mer frequency, TF over GST control). The binding signal (SPIC) was 1.45 fold enrichment (6-mer frequency, TF over GST control), the binding signal (ELF4) was 1.36 fold enrichment (6-mer frequency, TF over GST control) and the binding signal (ELK4) was 1.32 fold enrichment (6-mer frequency, TF over GST control). The binding signal (ETV2) was 1.4 fold enrichment (6-mer frequency, TF over GST control), the binding signal (ELF3) was 1.46 fold enrichment (6-mer frequency, TF over GST control) and the binding signal (CRX) was 1.33 fold enrichment (6-mer frequency, TF over GST control). For the same sequence, the binding signal (ETV1) was 1.35 fold enrichment (6-mer frequency, TF over GST control).

For TCTCTT, the binding signal (FEV) was 1.41 fold enrichment (6-mer frequency, TF over GST control), the binding signal (ETV5) was 1.39 fold enrichment (6-mer frequency, TF over GST control) and the binding signal (HSF1) was 1.39 fold enrichment (6-mer frequency, TF over GST control). The binding signal (SPIC) was 1.34 fold enrichment (6-mer frequency, TF over GST control), the binding signal (ELF4) was 1.34 fold enrichment (6-mer frequency, TF over GST control) and the binding signal (ELK4) was 1.49 fold enrichment (6-mer frequency, TF over GST control). The binding signal (ETV2) was 1.37 fold enrichment (6-mer frequency, TF over GST control), the binding signal (ELF3) was 1.28 fold enrichment (6-mer frequency, TF over GST control) and the binding signal (CRX) was 1.58 fold enrichment (6-mer frequency, TF over GST control). The binding signal (ETV1) was 1.42 fold enrichment (6-mer frequency, TF over GST control).
